# Reference: PubChem BioAssay (EPA / NIEHS)
# Records with an inconclusive call do not appear. The source made the active and inactive calls. How the source made its calls: active means hit-call score of the fitted dose curve at least 0.9, where 1 is the maximum; inconclusive means response in the unintended direction; inactive means score below 0.9.
# Target: Luciferin 4-monooxygenase (Photinus pyralis) (UniProt P08659)
# Experiment: CCTE_Simmons_QuantiLum_inhib_2: CCTE's Firefly Luciferase Inhibition Assay, Simmons Lab (AID 2283767);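 on AC50: potency for inhibitors that lower luciferase luminescence relative to DMSO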
# Description: CCTE_Simmons_QuantiLum_inhib_2 is a biochemical, single-readout assay that uses purified luciferase enzyme in a cell-free assay.Measurements were taken 0.5 hour after chemical dosing in a 384-well plate.CCTE_Simmons_QuantiLum_inhib_2 is the assay component measured from the CCTE_Simmons_QuantiLum_inhib_2 assay. It is designed to make measurements of enzyme activity, a form of enzyme reporter, as detected with bioluminescence signals by Luciferase-coupled Quantilum levels technology. This is a secondary assay to CCTE_Simmons_AUR_TPO to evaluate nonspecific enzyme inhibition.Data from the assay component CCTE_Simmons_QuantiLum_inhib_2 was analyzed at the endpoint, CCTE_Simmons_QuantiLum_inhib_2, in the positive analysis fitting direction relative to DMSO as the negative control and baseline of activity. Using a type of enzyme reporter, measures of enzyme activity for loss-of-signal activity can be used to understand inhibition of firefly luciferase. This is an assay endpoint to indicate nonspecific protein inhibition for comparison to aeid 1508 for thyroperoxidase inhibition. To generalize the intended target to other relatable targets, this assay endpoint is annotated to the oxidoreductase intended target family, where the subfamily is monooxygenase.
# Quanti-Lum recombinant luciferase (Promega; Madison, Wisconsin) was diluted to 76.9 ng/ml with 200mM potassium phosphate buffer supplemented with 1 mg/ml bovine serum albumin and 65ul (5ng recombinant luciferase) per well was dispensed into opaque, white 384-well plates (Greiner, BioExpress) using an automated liquid handler (BioTek MicroFlo) with a plastic 5 ul tubing cassette. Test compounds were administered using the HDRT as described earlier to achieve a 0.5% final DMSO concentration. Microplates were incubated at 37C in the dark for 30min to mimic the AUR-TPO assay conditions. Luciferase detection reagent (25 ul per well; 9.2 mM dithiothreitol, 75uM Coenzyme A, 147uM dATP, 150uM D-luciferin, 8.9 mM Tricine, 297uM (MgCO3)4.Mg(OH)2.5H20, 742uM MgSO4, 27.8uM EDTA, pH 7.8, final assay concentrations) was then added using a BMG Clariostar plate reader equipped with syringe injectors (BMG LabTech; GmbH). Plates were read using a kinetic luminescence protocol (top read) whereby each well was individually injected with luciferase detection reagent immediately prior to measurement. Three biological replicates of technical singles were run for every chemical concentration tested. A titrated range of LUCINH2 served as a positive control on each plate of the luciferase inhibition screening assay. Test chemicals were administered as a titrated series of 8 concentrations from 5 nM up to 87.5 uM [final] for 30 minutes prior to single endpoint detection. Dimethylsulfoxide [DMSO] was used as the vehicle control. Luciferase Inhibitor I [2-(5-(2-Methoxyphenyl)-1,2,4-oxadiazol-3-yl)pyridine] was used as the positive control and was administered as a titrated series of 8 concentrations from 1 nM up to 100 uM [final].
# Sequence of Luciferin 4-monooxygenase (Photinus pyralis) (P08659 whole entry, looked up): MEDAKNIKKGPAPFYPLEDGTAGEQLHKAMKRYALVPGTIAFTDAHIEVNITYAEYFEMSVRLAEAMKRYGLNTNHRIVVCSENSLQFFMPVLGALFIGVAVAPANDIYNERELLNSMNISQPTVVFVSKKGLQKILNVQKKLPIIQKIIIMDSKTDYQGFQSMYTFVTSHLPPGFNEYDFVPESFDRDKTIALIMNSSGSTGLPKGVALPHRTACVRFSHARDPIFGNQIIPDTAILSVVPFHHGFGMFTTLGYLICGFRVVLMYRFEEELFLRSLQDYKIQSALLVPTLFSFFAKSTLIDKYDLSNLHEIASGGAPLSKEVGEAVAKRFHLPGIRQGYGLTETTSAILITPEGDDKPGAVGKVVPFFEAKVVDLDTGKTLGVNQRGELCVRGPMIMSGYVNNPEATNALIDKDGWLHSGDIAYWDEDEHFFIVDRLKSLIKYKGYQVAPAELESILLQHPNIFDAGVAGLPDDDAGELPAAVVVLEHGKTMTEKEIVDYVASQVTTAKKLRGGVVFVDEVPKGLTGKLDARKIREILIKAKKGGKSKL
SMILES,AC50,outcome
CN(C)C(=S)SSC(=S)N(C)C,80.1 µM (active),–
O=C(Nc1ccccc1)Nc1ccnc(Cl)c1,–,inactive
CCCN(CCC)c1c([N+](=O)[O-])cc(S(N)(=O)=O)cc1[N+](=O)[O-],–,inactive
CC1COC(Cn2cncn2)(c2ccc(Oc3ccc(Cl)cc3)cc2Cl)O1 (stereo not drawn),–,inactive
CCOP(=S)(OCC)SCn1c(=O)oc2cc(Cl)ccc21,–,inactive
C=CCC1=C(C)C(OC(=O)C2C(C=C(C)C)C2(C)C)CC1=O (stereo not drawn),–,inactive
CON(C)C(=O)Nc1ccc(Cl)c(Cl)c1,–,inactive
CC1=C(C(=O)Nc2ccccc2)SCCO1,–,inactive
C=CCC1=C(C)[C@@H](OC(=O)[C@@H]2[C@@H](C=C(C)C)C2(C)C)CC1=O,–,inactive
CNC(=S)S,–,inactive
CCOC(=O)CC(SP(=S)(OC)OC)C(=O)OCC (stereo not drawn),–,inactive
COP(=S)(OC)Oc1nc(Cl)c(Cl)cc1Cl,–,inactive
Oc1ccccc1-c1ccccc1,–,inactive
CCCCNC(=O)n1c(NC(=O)OC)nc2ccccc21,21.5 µM (active),–
CCCC1COC(Cn2cncn2)(c2ccc(Cl)cc2Cl)O1 (stereo not drawn),14.4 µM (active),–
COP(N)(=O)SC (stereo not drawn),–,inactive
COC(=O)C=C(C)OP(=O)(OC)OC,–,inactive
O=C(O)c1nc(Cl)ccc1Cl,–,inactive
